Measurements from the supplement of paper PMC9135407.
Values joined by “and” are separate entries in the source; they are usually repeats but may differ in a detail not shown here. Identical values can stand only once. Counter-ions that a name gives are not always drawn. Among all 5,800 compounds or so, about 620 (11%) showed activity. This is one part of a sample in which actives are shown more often than they occur. Unmarked numbers belong to inactive results.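 The calls were made as follows: active = score above a cut-off or among the top three wells of a plate; in these data no inactive exceeds 0.85.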

Test system: primary human hepatic stellate cells (donor 1)
Assay: scaled lipid accumulation score (0 = DMSO-like, 1 = nortriptyline-like); higher = stronger HSC inactivation (lipid re-accumulation), active = hit call of the paper
Conditions: 48 h
[1] = library stock concentration: 10 mM
[2] = library stock concentration: 1 mM
[3] = library stock concentration: 3.33 mM

## CC[C@@H]1Cn2c(c3nc(-c4ccccc4)nc-3n(C)c2=O)N1
[1]
  scaled lipid accumulation score: 0.008

## c1cnc2cc3c(cc2n1)[C@@H]1CNC[C@H]3C1 [Varenicline tartrate]
[1]
  scaled lipid accumulation score: ≤ 0

## NC(=O)[C@@H]1CCCN1C(=O)[C@H](Cc1c[nH]cn1)NC(=O)[C@@H]1CCC(=O)N1
[1]
  scaled lipid accumulation score: ≤ 0

## CC[C@@H](C(=O)[C@@H](C)[C@@H](O)[C@H](C)CCc1ccc(C)c(O)c1C(=O)O)[C@H]1O[C@](CC)([C@H]2CC[C@](O)(CC)[C@H](C)O2)C[C@@H]1C [Lasalocid sodium salt]
  scaled lipid accumulation score: 0.439

## CC[C@@H](C(=O)[C@@H](C)[C@@H](O)[C@H](C)CCc1ccc(C)c(O)c1C(=O)O)[C@H]1O[C@](CC)([C@H]2CC[C@](O)(CC)[C@H](C)O2)C[C@@H]1C [Lasalocid sodium]
[1]
  scaled lipid accumulation score: 0.665

## COc1ccc(C2CC(c3c(O)cc(C)oc3=O)=NCCS2)c(OC)c1 (configuration not stated)
[1]
  scaled lipid accumulation score: 0.164

## CCCCC[C@](C)(O)/C=C/[C@H]1[C@H](O)CC(=O)[C@@H]1CCCCCCC(=O)O [15(S)-15-methyl Prostaglandin E1]
[2]
  scaled lipid accumulation score: 0.012

## Cc1nnc(-c2ccc3occ(-c4ccc([S+](C)[O-])cc4)c3c2)o1 (configuration not stated)
[1]
  scaled lipid accumulation score: 0.106

## NC(=O)Cc1cccc(C(=O)c2ccccc2)c1N [Nepafenac]
[3]
  scaled lipid accumulation score: ≤ 0
[1]
  scaled lipid accumulation score: 0.098

## O=C(O)C1CSCN1 (configuration not stated)
[1]
  scaled lipid accumulation score: ≤ 0

## COc1c(OC)c2occc2c2oc(=O)ccc12 [Pimpinellin]
[1]
  scaled lipid accumulation score: ≤ 0

## O=C(O)CCC/C=C/C[C@@H]1[C@@H](/C=C/[C@@H](O)COc2cccc(C(F)(F)F)c2)[C@H](O)C[C@@H]1O [5-trans Fluprostenol]
[2]
  scaled lipid accumulation score: 0.008

## CC(C)COCC(CN(Cc1ccccc1)c1ccccc1)N1CCCC1 (configuration not stated) [Bepridil hydrochloride]
  scaled lipid accumulation score: 0.677
Library stock concentration: 5 mM
  scaled lipid accumulation score: 0.569
[1]
  scaled lipid accumulation score: 0.175 and 0.195

## CC(C)COCC(CN(Cc1ccccc1)c1ccccc1)N1CCCC1.Cl (configuration not stated)
Library stock concentration: 12.4 mM
  scaled lipid accumulation score: 0.96 (active)

## c1ccc(CN(CC2=NCCN2)c2ccccc2)cc1 [Antazoline phosphate]
[1]
  scaled lipid accumulation score: 0.143

## c1ccc(CN(CC2=NCCN2)c2ccccc2)cc1 [Antazoline hydrochloride]
  scaled lipid accumulation score: 0.544
[1]
  scaled lipid accumulation score: 0.11

## c1ccc(CN(CC2=NCCN2)c2ccccc2)cc1 [Antazoline HCl]
[3]
  scaled lipid accumulation score: ≤ 0
[1]
  scaled lipid accumulation score: 0.363

## Nc1cc2c(ncn2CCOCP(=O)(O)O)c(=O)[nH]1 [PMEG hydrate]
[1]
  scaled lipid accumulation score: ≤ -0.055

## C=CCNC1=C2C[C@@H](C)C[C@H](OC)[C@H](O)[C@@H](C)C=C(C)[C@H](OC(N)=O)[C@@H](OC)C=CC=C(C)C(=O)NC(=CC1=O)C2=O [17-AAG (Tanespimycin)]
[1]
  scaled lipid accumulation score: 0.873 (active)

## COC1=C2C[C@@H](C)C[C@H](OC)[C@H](O)[C@@H](C)/C=C(\C)[C@H](OC(N)=O)[C@@H](OC)/C=C\C=C(/C)C(=O)NC(=CC1=O)C2=O [Geldanamycin]
[3]
  scaled lipid accumulation score: 0.54
Library stock concentration: 8.9 mM
  scaled lipid accumulation score: 0.573
[1]
  scaled lipid accumulation score: 0.493

## CO[C@H]1C=CC=C(C)C(=O)NC2=CC(=O)C(NCCN(C)C)=C(C[C@@H](C)C[C@H](OC)[C@H](O)[C@@H](C)C=C(C)[C@@H]1OC(N)=O)C2=O.Cl [17-DMAG (Alvespimycin) HCl]
[1]
  scaled lipid accumulation score: 1.24 (active)

## CO[C@H]1/C=C\C=C(/C)C(=O)NC2=CC(=O)C(NCCN(C)C)=C(C[C@@H](C)C[C@H](OC)[C@H](O)[C@@H](C)/C=C(\C)[C@@H]1OC(N)=O)C2=O [17-DMAG (Alvespimycin) HCl]
[3]
  scaled lipid accumulation score: 0.404

## C=CCNC1=C2C[C@@H](C)C[C@H](OC)[C@H](O)[C@@H](C)/C=C(\C)[C@H](OC(N)=O)[C@@H](OC)/C=C\C=C(/C)C(=O)NC(=CC1=O)C2=O [17-AAG (Tanespimycin)]
[3]
  scaled lipid accumulation score: 0.613

## CCCCC[C@H](O)/C=C/[C@@H]1[C@@H](C/C=C/CCCC(=O)O)[C@H](O)C[C@H]1O [5-trans Prostaglandin F2.beta.]
[2]
  scaled lipid accumulation score: ≤ 0

## O=C1OC(O)C(c2cc3ccccc3s2)=C1Br (configuration not stated)
[2]
  scaled lipid accumulation score: 0.04

## O=C1O/C(=C/Br)CC[C@H]1c1cccc2ccccc12 [(S)-Bromoenol lactone]
[2]
  scaled lipid accumulation score: 0.103

## COc1cc(C(=O)N2CCOCC2)cc(OC)c1OC [Trimetozine]
Library stock concentration: 7.1 mM
  scaled lipid accumulation score: ≤ 0

## COc1cc(N)c(Cl)cc1C(=O)OCCCN1CCCCC1
[1]
  scaled lipid accumulation score: 0.126

## COc1cc(C(=O)NCCCCCC(=O)O)cc(OC)c1OC [Capobenic acid]
Library stock concentration: 6.1 mM
  scaled lipid accumulation score: ≤ 0

## COc1cc(C(=O)OCCC[NH+]2CCC[NH+](CCCOC(=O)c3cc(OC)c(OC)c(OC)c3)CC2)cc(OC)c1OC.[Cl-].[Cl-] [Dilazep hydrochloride]
[1]
  scaled lipid accumulation score: 0.951 (active)

## COc1cc(N)c(Cl)cc1C(=O)OCCN1CCCCC1
[1]
  scaled lipid accumulation score: ≤ -0.007

## COc1cc(OC)c(C(=O)CCCN2CCCC2)c(OC)c1 [Buflomedil HCl]
[3]
  scaled lipid accumulation score: ≤ 0
[1]
  scaled lipid accumulation score: ≤ 0

## COc1cc(C(=O)OCCCN2CCCN(CCCOC(=O)c3cc(OC)c(OC)c(OC)c3)CC2)cc(OC)c1OC.Cl.Cl
[1]
  scaled lipid accumulation score: 0.84 (active)

## COc1cc(C(=O)OCCCN2CCCN(CCCOC(=O)c3cc(OC)c(OC)c(OC)c3)CC2)cc(OC)c1OC.Cl.Cl [Dilazep dihydrochloride]
[1]
  scaled lipid accumulation score: 1.06 (active)

## COc1cc(C(=O)OCCCN2CCCN(CCCOC(=O)c3cc(OC)c(OC)c(OC)c3)CC2)cc(OC)c1OC [Dilazep dihydrochloride]
  scaled lipid accumulation score: 0.164

## COc1cc(OC)c(C(=O)CCCN2CCCC2)c(OC)c1 [Buflomedil hydrochloride]
  scaled lipid accumulation score: 0.025

## COc1cc(OC)c(C(=O)CCCN2CCCC2)c(OC)c1
[1]
  scaled lipid accumulation score: ≤ 0

## CC1(C)CCCC2(C)C1CCC1(C)OC(=O)CC12 (configuration not stated) [Sclareolide]
[3]
  scaled lipid accumulation score: ≤ 0
[1]
  scaled lipid accumulation score: 0.09
